The campaign covered roughly 98,000 compounds. About 150 (0.15%) were called active.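 Rule for the calls: active = growth inhibition above about 50% at one test dose (limit read from the data); inactive = the rest.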 Shown is part of a subset that was picked to be rich in actives.
assay: growth inhibitors of wild-type E. coli, primary screen, strain BW25113, expanded library, OD600 (AID 710); details: OD600 absorbance, at 100 µM, stronger effect = higher value;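 note: growth measured after 20 h incubation at 37 °C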

Growth inhibition, active:
O=C(CC(O)(C(F)(F)F)C(F)(F)F)Nc1ccc(Cl)c(Cl)c1 88%, FC(F)(F)c1cccc(NC(=S)Nc2cccc(Cl)c2)c1 50%

Growth inhibition, inactive:
C=CCn1c(-c2ccc3[nH]c(C)c(C)c3c2)n[nH]c1=S 2%, Cc1cc(C)c2cc(CN(Cc3nnnn3Cc3ccc(F)cc3)C3CCCC3)c(=O)[nH]c2c1 -11%, CCOC(=O)c1cc2c(ccn2C)n1CC(=O)N1CCC(C)CC1 -6%, CN(C(=O)CC(NC(=O)c1ccccc1)(c1ccccc1)c1ccccc1)c1ccccc1 -17%, Cc1ccc(C(c2nnnn2CS(=O)(=O)c2ccc(C)cc2)N2CCC(C)CC2)cc1 (stereo not drawn) -1%, S=c1[nH]nc2c3c4c(sc3ncn12)CCCC4 1%, CCN(CC)S(=O)(=O)c1ccc2c3c(cccc13)C(=O)S2 1%, Cc1ccc(C)c(N2C(=O)CS/C2=N\NC(=O)c2ccccc2Cl)c1 1%, CSc1ccccc1C(=O)Nc1cccc(C(C)=O)c1 -4%, C=CCOC(=O)C1=C(C)NC(SCC(=O)OCC)=C(C#N)C1c1ccc(C)cc1 (stereo not drawn) -10%, CCCCNc1ccc(C(=O)Nc2cccc(C)n2)cc1[N+](=O)[O-] 4%, OCCNc1nc2ccccc2[nH]1 2%, Cc1cccc(NC(=O)CSc2nc3c(c(=O)[nH]2)CCCC3)c1C 3%, O=C(CCN1C(=O)c2ccccc2C1=O)Nc1cccc(F)c1 0%, CCCNC(=O)c1ccccc1NC(=O)CSCc1ccc(OC)cc1 0%, COC(=O)[C@@H](NC(=O)Nc1cc(Cl)ccc1C)C(C)C 2%, Cc1ccc(N(CC(=O)Nc2cccc(N(C)S(C)(=O)=O)c2)S(C)(=O)=O)cc1 -5%, CCOC(=O)c1nn(-c2cccc(C)c2)cc1C(=O)c1ccccc1 5%, Cc1ccc2nc(SCc3nnc(-c4ccccc4[N+](=O)[O-])o3)c(C#N)cc2c1 -15%, CCCCc1nc(NCCN)c(C#N)c2c1CSC(C)(C)C2 33%, CC1(C)C2CCC1(C)C(OC(=O)CCn1ccnc1)C2 (stereo not drawn) 6%, CCOc1ccc(NC(=O)c2ccccc2NS(C)(=O)=O)cc1 -4%, NC(=O)COc1ccc(/C=N/NC(=O)C2CCCN2S(=O)(=O)c2ccc(Cl)cc2)cc1 (stereo not drawn) 6%, CCOCCOCCC(C(=O)O)P(=O)(c1ccccc1)c1ccccc1 (stereo not drawn) 7%, CCCN(Cc1cc2cccc(C)c2[nH]c1=O)S(C)(=O)=O 2%, C=CCn1c(SCC(=O)c2ccc(Br)cc2)nnc1C(C)NC(=O)Cc1ccc(OC)cc1 (stereo not drawn) 4%, O=C(CC12CC3CC(CC(C3)C1)C2)Nc1ccc2c(c1)COC2=O -1%, CC(C)(C)c1cc2cccnc2n1Cc1ccccc1 9%, CC(CN1CCOCC1)c1ccccc1 (stereo not drawn) 4%, CCOc1ccccc1NC(=O)C12CC3CC(C1)CC(c1ccc(C)cc1)(C3)C2 -16%, CN(C)C(=O)c1cc(Br)ccc1Cl 2%, CCOC(=O)CSc1ncc(-c2cccc(Cl)c2)cn1 2%, Cc1ccn(C(CC(=O)c2ccc(Br)cc2)C(=O)O)n1 (stereo not drawn) 8%, CCCCn1c(=S)[nH]c2cc(S(=O)(=O)N3CCCCC3)ccc21 2%, CC(Sc1nnc(Cc2ccc([N+](=O)[O-])cc2)o1)C(N)=O (stereo not drawn) 2%, COc1ccc(C(C#N)Nc2ccc(C)cc2)cc1 (stereo not drawn) 3%, COC(=O)COc1ccc(S(=O)(=O)Nc2ccc(NC(C)=O)cc2)cc1 0%, COc1ccc(CN2CN(C(C)C)CSC2=S)cc1 38%, CCN(CC)S(=O)(=O)c1ccc(N(C)Cc2ccc(C(F)(F)F)cc2)nc1 -2%, CCOC(=O)CN(Cc1ccc(OC)c(OC)c1)S(=O)(=O)c1ccc(OC)cc1 0%, O=C(c1ccc2c(c1)OCO2)N1CCN(C(=O)c2ccco2)CC1 2%, COc1cc(/C=C2\SC(=S)N(Nc3ncc(C(F)(F)F)cc3Cl)C2=O)cc(OC)c1OC -7%, CC1(C)Cc2nc3sc4c(SCC(=O)NC(c5ccccc5)c5ccccc5)ncnc4c3cc2CO1 -10%, CC(=O)N1CCN(C(=O)Nc2cccc(C(F)(F)F)c2)CC1 17%, COc1ccc([N+](=O)[O-])cc1C1NN=C(c2cccc3ccccc23)S1 (stereo not drawn) 3%, C=CCn1c(SCC(=O)/C(C#N)=C(\C)N)nc2sc(C)c(C)c2c1=O -6%, Clc1ccc(-c2nnc(-c3ccccc3)nc2N2CCSCC2)cc1 -24%, O=C(NCC1CCCO1)/C(=C\c1ccco1)NC(=O)c1ccccc1 (stereo not drawn) -5%, Cc1ccc(-n2nc3ccc(NC(=O)/C=C/c4ccco4)cc3n2)cc1C -1%, Cn1c(-c2sc3cc(C(F)(F)F)cnc3c2-c2ccccc2)n[nH]c1=S -2%, Cc1n[nH]c(=S)n1/N=C/c1ccc(Br)o1 -6%, CC(=O)c1ccc2c(c1)c1ccccc1n2CC(C)C -1%, N#Cc1ccc(-c2ccc(Cl)cc2)nc1Oc1ccc(F)cc1 -7%, CNC(=S)NNC(=O)c1sccc1OCc1ccccc1 -7%, CCNc1nc(N)nc(-c2cc(Cl)ccc2OC)n1 4%, CC(C)(C)Cc1nnc(NC(=O)c2cc(-c3ccccc3)nc3ccccc23)s1 -12%, CCCOc1ccc(C2NC(=O)NC(c3ccccc3)=C2C(C)=O)cc1OCC (stereo not drawn) -2%, Cc1cc(OC(=O)c2c(Cl)cccc2Cl)nc(C)n1 5%, Cc1nnc(NC(=O)Nc2ccc(Cl)c(Cl)c2)s1 -9%, O=[N+]([O-])c1ccccc1OCCCCN1CCCCC1 8%, Cc1ccc(Oc2ccc3c(c2)C(=O)N(c2cccc4cccnc24)C3=O)cc1 3%, CN=C1S/C(=C\c2ccc(Sc3ccc(Cl)cc3)o2)C(=O)N1C -20%, CSc1ccc(C#N)cc1NC(=O)c1cccc(Cl)c1 -8%, CCC(=O)Nc1ccc(S(=O)(=O)NCC2CCCO2)cc1 (stereo not drawn) 3%, Cc1cc(C)cc(OCC(=O)Nc2nc3ccc([N+](=O)[O-])cc3s2)c1 -14%, CCCCCOC(=O)c1ccc(N2C(=O)C3C4C=CC(C4)C3C2=O)cc1 (stereo not drawn) -5%, CCCCNC(=O)C1CCCN(S(=O)(=O)c2ccc(S(=O)(=O)NCC(C)C)cc2)C1 (stereo not drawn) -1%, Nc1c(-c2ccc(F)cc2)cnn1C1CCS(=O)(=O)C1 (stereo not drawn) 15%, CCCCNC(=O)OC(C)CNC(=O)OC (stereo not drawn) 10%, CN(Cc1nc2ccccc2c(=O)[nH]1)Cc1cc(=O)oc2ccc3ccccc3c12 -4%, COc1ccc(NC(=O)CSc2nc(N)c(-c3ccccc3)c(=O)[nH]2)cc1 -12%, Cc1cc(C)c(S(=O)(=O)N2C=CC(C(F)(F)F)=NCC2)c(C)c1 7%, COc1ccccc1NC(=O)c1ccc2nc(N3C(=O)CCC3=O)sc2c1 0%, COc1ccccc1N(C)S(=O)(=O)c1ccc(C(=O)N2CCC(C(N)=O)CC2)cc1 3%, Cc1ccc(Sc2cc(N3CCOCC3)nc(-c3ccccc3)n2)cc1 -9%, CCn1c(Cc2cccs2)nnc1SCC(=O)c1ccc(C)cc1 -2%, C=CCN(C(=O)Cn1ncc2c1-c1cc(C)ccc1OC2)c1ccccc1 5%, CCOc1ccc(C(O)Cn2c(=N)n(CCN3CCCCC3)c3ccccc32)cc1 (stereo not drawn) -1%, COc1ccc(/C=C2\CCCC3C2=NN(C(=O)c2scnc2C)C3c2ccc(OC)cc2)cc1 (stereo not drawn) -16%, Cc1ccc(-c2nc3ccccc3[nH]2)cc1NC(=O)c1sc2ccccc2c1Cl -18%, O=C(N/N=C/C=C/c1ccccc1)C1CC1(c1ccccc1)c1ccccc1 (stereo not drawn) -15%

From PubChem BioAssay AID710 (SRMLSC, 2007)
